Measurements: publication PMC5540273 (PLoS ONE, 2017)

What follows are compounds tested on MAK. Conditions: concentration: 1 μM, replicates: in singlicate; n = 1.
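Note: KINOMEscan kinase panel screen.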

| SMILES | %Inh |
| --- | --- |
| Cn1cncc1C(=O)NC1CCN(c2ccnc(Nc3ccc(F)cc3)n2)C1 (stereo not shown) [GSK1379717] | 22% |
| CC(C)c1cc(-c2ccc3c(N)n[nH]c3c2)nc(N)n1 [GSK2250882] | 0% |
| COc1cccc(CNC(=O)NC2CCN(c3ccnc(Nc4ccc(F)cc4)n3)C2)c1 (stereo not shown) [GSK1379723] | 23% |
| Cc1ccc(-c2nc(Nc3ccncc3)c3ccccc3n2)s1 [GSK189015] | 36% |
| Nc1nccc(-c2c(-c3ccc(F)cc3)ncn2C2CCN(Cc3ccccc3)CC2)n1 [SB-219980] | 0% |
| COc1cccc(C2=C(Nc3cc(Cl)c(O)c(Cl)c3)C(=O)NC2=O)c1 [SB-390767] | 4% |
| Cc1ccc(NC(=O)Nc2ccc(Cl)c(C(F)(F)F)c2)cc1-c1ccc(C(=O)Nc2ccncc2)cc1 [GSK1398470] | 15% |
| COc1ccc(Nc2nccc(N3CCC(NC(=O)c4cc5ccccc5s4)C3)n2)cc1 (stereo not shown) [GSK1379738] | 86% |
| Cc1ccc(NC(=O)c2ccc(Cl)cc2)cc1-c1ccc(C(=O)Nc2ccncc2)cc1 [GSK1398467] | 0% |
| FC(F)(F)c1ccccc1-c1cc(-c2c[nH]nc2-c2ccccn2)ccn1 [GW679396] | 35% |
| CNc1cc(-c2ccc3c(N)n[nH]c3c2)nc(N)n1 [GSK2224810] | 0% |
| Cc1nccc(-c2c(-c3ccc(F)cc3)ncn2CCCN2CCOCC2)n1.Cl [SB-282975] | 25% |
| CS(=O)(=O)CCNCc1nc(-c2ccc3ncnc(Nc4ccc(OCc5ccccc5)c(Cl)c4)c3c2)cs1.Cl [GW582764] | 26% |
